# Source: article PMC7862700, “An all-to-all approach to the identification of sequence-specific readers for epigenetic DNA modifications on cytosine”
# What was measured:
# Assay in all cases: DAPPL (digital affinity profiling via proximity ligation, sequencing); 10 mM Tris-HCl pH 7.5, 50 mM NaCl, 1 mM DTT, 4% glycerol, room temperature, 30 min; GST-TFs on glutathione beads, 16-mer random dsDNA library, 0.1% formaldehyde crosslink after washing; high values mean tight binding
# Settings in all cases: protein: recombinant; tags: N-terminal GST; dsDNA, one strand shown
# ELK1 = target: T1, ELK1 (Homo sapiens, UniProt P19419 1-428)
# T1 sequence: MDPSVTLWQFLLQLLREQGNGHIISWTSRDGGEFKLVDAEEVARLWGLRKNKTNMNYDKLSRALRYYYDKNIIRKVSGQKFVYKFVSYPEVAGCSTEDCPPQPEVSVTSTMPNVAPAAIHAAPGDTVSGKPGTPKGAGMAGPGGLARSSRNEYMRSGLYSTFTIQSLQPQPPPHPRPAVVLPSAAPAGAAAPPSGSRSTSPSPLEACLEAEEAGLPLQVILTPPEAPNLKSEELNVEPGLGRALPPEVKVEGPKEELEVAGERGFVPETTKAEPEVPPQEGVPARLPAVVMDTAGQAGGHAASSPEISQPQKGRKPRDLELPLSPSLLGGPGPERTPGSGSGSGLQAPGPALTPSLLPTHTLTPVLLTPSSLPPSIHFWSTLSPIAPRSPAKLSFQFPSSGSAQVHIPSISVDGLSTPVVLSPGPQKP
# In short: (§1)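 A tag-only sample was pooled with DNA-barcoded human transcription factors that had been expressed in yeast as GST fusions and captured on glutathione beads. The pools were incubated for 30 min at room temperature with 200 nmole of a random double-stranded 16-mer DNA library in Tris/NaCl/DTT/glycerol buffer, then washed, crosslinked with 0.1% formaldehyde, proximity-ligated (BsaI/T4 ligase, 1 h, 37 °C), PCR-amplified and sequenced on an Illumina NextSeq500. Binding signal is each hexamer's read frequency for a factor divided by its frequency for the tag-only sample.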
# GABPA = target: T2, GABPA (Homo sapiens, UniProt Q06546 1-454)
# T2 sequence: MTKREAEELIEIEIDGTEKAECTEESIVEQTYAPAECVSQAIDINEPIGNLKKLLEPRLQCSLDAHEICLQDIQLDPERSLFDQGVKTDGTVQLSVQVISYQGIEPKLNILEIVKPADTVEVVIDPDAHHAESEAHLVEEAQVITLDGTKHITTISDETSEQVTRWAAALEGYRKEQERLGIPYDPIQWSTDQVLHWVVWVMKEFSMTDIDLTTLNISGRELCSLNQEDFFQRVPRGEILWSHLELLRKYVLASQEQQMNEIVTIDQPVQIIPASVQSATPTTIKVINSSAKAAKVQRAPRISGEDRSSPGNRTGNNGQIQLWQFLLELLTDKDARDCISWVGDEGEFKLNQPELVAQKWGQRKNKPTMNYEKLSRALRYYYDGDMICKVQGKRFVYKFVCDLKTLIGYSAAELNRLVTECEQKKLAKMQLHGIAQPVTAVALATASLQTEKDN
# In short: as §1
# ERG = target: T3, ERG (Homo sapiens, UniProt P11308 1-479)
# T3 sequence: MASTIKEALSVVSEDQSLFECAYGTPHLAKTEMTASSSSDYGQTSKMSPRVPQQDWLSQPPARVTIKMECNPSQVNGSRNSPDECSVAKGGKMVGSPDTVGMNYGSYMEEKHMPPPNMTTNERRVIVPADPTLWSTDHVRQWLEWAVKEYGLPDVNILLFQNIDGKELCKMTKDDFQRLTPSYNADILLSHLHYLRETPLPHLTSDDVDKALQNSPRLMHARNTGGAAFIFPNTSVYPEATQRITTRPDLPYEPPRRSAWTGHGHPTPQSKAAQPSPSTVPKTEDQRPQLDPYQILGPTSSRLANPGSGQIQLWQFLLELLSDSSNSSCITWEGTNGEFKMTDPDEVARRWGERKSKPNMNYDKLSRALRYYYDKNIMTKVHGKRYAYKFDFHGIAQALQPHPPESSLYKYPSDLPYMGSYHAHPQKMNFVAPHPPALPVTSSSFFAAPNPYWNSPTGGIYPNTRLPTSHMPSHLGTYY
# In short: as §1
# ELF1 = ELF1 (Homo sapiens, UniProt P32519 1-619)
# Sequence of ELF1 (P32519 whole entry): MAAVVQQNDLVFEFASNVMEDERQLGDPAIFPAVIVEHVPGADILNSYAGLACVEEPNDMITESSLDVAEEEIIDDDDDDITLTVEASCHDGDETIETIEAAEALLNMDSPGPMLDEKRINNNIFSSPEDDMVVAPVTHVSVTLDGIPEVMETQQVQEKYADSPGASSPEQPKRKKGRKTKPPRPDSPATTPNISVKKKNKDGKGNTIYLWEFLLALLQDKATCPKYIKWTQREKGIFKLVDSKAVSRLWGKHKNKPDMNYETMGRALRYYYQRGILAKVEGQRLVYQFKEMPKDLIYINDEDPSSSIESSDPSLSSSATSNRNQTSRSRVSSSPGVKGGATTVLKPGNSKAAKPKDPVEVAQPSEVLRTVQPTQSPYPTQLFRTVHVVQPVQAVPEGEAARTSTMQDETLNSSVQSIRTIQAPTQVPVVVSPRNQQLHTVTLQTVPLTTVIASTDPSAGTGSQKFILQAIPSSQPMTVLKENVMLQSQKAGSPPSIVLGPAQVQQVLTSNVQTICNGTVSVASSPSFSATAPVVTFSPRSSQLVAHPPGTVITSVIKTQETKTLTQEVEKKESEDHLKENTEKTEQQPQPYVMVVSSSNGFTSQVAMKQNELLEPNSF
# In short: as §1
# EHF = target: T4, EHF (Homo sapiens, UniProt Q9NZC4 1-300)
# T4 sequence: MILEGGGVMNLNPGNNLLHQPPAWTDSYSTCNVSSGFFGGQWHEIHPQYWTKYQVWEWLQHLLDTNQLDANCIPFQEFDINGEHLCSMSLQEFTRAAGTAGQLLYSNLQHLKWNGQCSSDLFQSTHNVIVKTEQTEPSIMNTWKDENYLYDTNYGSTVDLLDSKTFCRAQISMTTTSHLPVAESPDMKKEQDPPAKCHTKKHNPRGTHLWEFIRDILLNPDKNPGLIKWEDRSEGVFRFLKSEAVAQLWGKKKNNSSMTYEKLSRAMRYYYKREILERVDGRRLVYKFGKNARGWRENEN
# In short: as §1
# SPIB = SPIB (Homo sapiens, UniProt Q01892 1-262)
# Sequence of SPIB (Q01892 whole entry): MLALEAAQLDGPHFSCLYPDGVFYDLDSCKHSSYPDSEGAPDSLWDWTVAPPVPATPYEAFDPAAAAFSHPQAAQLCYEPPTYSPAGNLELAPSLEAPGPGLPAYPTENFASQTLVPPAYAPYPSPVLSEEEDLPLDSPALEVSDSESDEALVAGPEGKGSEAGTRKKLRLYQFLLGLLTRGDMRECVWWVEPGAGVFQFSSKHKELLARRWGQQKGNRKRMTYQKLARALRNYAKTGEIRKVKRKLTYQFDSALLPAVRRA
# In short: as §1
# ETV5 = ETV5 (Homo sapiens, UniProt P41161 1-510)
# Sequence of ETV5 (P41161 whole entry): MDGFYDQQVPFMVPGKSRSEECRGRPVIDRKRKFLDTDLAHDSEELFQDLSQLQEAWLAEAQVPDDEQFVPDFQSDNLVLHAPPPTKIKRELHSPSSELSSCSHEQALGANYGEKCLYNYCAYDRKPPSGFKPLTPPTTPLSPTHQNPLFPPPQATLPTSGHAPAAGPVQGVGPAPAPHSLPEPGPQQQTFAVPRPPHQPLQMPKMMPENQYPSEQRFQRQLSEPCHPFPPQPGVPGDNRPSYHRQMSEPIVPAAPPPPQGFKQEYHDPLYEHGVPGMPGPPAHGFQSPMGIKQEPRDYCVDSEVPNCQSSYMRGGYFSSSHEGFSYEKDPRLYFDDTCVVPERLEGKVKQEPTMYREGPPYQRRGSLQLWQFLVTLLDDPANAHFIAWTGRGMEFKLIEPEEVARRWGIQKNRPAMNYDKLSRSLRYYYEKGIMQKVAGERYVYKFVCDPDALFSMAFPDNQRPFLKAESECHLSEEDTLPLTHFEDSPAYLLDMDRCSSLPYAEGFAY
# In short: as §1
# ELK4 = target: T5, ELK4 (Homo sapiens, UniProt P28324-2 1-405)
# T5 sequence: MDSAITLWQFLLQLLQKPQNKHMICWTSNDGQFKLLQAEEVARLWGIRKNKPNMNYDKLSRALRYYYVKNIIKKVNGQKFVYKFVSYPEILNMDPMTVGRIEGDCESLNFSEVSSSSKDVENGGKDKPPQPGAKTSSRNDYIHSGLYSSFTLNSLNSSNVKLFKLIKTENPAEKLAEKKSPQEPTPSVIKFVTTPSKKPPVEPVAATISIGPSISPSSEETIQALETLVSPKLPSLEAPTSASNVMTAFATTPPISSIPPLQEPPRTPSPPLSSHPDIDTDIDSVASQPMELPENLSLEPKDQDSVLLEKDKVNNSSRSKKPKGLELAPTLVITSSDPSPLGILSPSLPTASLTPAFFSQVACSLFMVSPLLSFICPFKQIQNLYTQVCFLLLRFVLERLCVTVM
# In short: as §1
# ELF3 = target: T6, ELF3 (Homo sapiens, UniProt P78545 1-371)
# T6 sequence: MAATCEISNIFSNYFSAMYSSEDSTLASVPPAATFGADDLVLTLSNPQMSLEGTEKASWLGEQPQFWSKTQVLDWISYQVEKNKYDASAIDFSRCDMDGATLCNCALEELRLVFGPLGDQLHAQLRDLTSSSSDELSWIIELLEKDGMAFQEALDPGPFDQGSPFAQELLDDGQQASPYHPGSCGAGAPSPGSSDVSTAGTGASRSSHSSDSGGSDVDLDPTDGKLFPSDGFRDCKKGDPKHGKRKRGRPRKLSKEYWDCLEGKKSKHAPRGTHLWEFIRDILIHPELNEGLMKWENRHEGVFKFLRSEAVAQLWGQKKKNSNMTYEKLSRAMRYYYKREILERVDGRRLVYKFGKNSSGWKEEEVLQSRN
# In short: as §1
# ETV1 = ETV1 (Homo sapiens, UniProt P50549 1-477)
# Sequence of ETV1 (P50549 whole entry): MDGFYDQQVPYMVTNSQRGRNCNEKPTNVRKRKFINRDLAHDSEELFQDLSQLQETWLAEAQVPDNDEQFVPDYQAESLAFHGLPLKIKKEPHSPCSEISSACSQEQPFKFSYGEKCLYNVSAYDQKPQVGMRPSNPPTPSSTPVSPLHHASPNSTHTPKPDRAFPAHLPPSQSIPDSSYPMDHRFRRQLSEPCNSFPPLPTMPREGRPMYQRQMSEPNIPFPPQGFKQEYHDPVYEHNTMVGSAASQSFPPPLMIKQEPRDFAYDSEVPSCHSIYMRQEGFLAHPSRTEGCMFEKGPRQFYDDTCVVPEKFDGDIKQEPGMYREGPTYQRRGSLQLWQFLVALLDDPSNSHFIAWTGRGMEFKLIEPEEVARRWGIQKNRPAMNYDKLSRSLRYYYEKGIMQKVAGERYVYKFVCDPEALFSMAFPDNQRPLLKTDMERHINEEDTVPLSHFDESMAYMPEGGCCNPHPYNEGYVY
# In short: as §1
# ERF = target: T7, ERF (Homo sapiens, UniProt P50548 1-548)
# T7 sequence: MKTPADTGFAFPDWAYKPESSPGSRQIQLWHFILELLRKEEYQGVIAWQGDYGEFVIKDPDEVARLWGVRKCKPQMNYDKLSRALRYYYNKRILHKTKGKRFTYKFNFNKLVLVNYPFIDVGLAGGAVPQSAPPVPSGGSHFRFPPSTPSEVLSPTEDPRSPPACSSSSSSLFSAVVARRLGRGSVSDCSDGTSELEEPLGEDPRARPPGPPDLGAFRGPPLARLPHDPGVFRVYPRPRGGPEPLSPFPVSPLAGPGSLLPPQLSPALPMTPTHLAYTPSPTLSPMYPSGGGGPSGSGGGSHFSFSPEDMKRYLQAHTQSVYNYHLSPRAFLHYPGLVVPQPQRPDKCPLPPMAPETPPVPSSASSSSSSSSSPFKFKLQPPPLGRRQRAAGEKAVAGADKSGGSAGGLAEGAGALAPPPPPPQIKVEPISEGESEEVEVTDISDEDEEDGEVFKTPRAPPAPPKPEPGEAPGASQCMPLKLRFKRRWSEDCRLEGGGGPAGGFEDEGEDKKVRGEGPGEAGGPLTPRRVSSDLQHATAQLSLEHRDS
# In short: as §1
# ETV3L = target: T8, ETV3L (Homo sapiens, UniProt Q6ZN32 1-361)
# T8 sequence: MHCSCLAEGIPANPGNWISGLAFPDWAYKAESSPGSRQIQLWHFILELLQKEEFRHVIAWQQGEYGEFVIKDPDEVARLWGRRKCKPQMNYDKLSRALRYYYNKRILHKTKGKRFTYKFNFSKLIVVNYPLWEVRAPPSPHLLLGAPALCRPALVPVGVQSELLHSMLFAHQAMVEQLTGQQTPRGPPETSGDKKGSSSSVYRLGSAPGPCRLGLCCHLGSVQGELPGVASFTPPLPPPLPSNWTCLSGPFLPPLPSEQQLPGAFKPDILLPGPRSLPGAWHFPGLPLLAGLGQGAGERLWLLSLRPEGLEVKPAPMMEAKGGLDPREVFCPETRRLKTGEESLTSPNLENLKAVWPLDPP
# In short: as §1
# SPDEF = target: T9, SPDEF (Homo sapiens, UniProt O95238 1-335)
# T9 sequence: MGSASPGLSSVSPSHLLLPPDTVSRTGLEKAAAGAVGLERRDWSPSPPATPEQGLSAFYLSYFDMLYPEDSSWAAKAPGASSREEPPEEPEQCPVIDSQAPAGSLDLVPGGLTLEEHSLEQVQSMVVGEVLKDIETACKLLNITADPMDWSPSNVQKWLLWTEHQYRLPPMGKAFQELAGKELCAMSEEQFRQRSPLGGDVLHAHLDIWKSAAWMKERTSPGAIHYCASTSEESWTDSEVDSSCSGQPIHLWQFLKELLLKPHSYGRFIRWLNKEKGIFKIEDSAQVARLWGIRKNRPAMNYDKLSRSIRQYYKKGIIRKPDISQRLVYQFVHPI
# In short: as §1
# ETV7 = target: T10, ETV7 (Homo sapiens, UniProt Q9Y603 1-341)
# T10 sequence: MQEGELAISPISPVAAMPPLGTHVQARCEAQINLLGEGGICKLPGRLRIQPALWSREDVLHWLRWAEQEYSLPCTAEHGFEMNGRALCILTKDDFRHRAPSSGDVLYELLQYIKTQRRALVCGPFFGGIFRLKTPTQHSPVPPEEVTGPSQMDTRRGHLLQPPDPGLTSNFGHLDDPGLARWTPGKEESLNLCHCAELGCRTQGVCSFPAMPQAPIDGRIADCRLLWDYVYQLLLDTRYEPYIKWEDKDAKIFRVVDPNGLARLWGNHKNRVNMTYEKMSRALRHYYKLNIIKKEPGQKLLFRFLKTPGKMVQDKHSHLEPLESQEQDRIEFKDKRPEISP
# In short: as §1
# ETV6 = ETV6 (Homo sapiens, UniProt P41212 1-452)
# Sequence of ETV6 (P41212 whole entry): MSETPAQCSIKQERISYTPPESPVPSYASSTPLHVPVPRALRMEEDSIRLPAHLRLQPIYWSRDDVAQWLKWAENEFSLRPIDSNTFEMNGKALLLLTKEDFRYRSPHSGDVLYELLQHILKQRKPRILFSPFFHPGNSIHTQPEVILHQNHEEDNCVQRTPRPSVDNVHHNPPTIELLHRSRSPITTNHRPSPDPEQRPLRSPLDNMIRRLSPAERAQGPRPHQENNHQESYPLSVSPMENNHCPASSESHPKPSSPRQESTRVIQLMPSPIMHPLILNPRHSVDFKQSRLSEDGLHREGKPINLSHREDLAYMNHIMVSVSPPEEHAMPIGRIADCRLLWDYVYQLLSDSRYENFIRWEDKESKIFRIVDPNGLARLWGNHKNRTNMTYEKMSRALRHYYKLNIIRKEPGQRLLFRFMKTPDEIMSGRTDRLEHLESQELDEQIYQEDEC
# In short: as §1
sequence,measurement,setting,value
CGAATC,binding signal,ELK1,"1.01 fold enrichment (6-mer frequency, TF over GST control)"
same,binding signal,GABPA,"1.14 fold enrichment (6-mer frequency, TF over GST control)"
same,binding signal,ERG,"1.05 fold enrichment (6-mer frequency, TF over GST control)"
same,binding signal,ELF1,"1 fold enrichment (6-mer frequency, TF over GST control)"
same,binding signal,EHF,"1.06 fold enrichment (6-mer frequency, TF over GST control)"
same,binding signal,SPIB,"1.13 fold enrichment (6-mer frequency, TF over GST control)"
same,binding signal,ETV5,"1.07 fold enrichment (6-mer frequency, TF over GST control)"
same,binding signal,ELK4,"1.09 fold enrichment (6-mer frequency, TF over GST control)"
same,binding signal,ELF3,"1.11 fold enrichment (6-mer frequency, TF over GST control)"
same,binding signal,ETV1,"1.02 fold enrichment (6-mer frequency, TF over GST control)"
same,binding signal,ERF,"1.15 fold enrichment (6-mer frequency, TF over GST control)"
same,binding signal,ETV3L,"1 fold enrichment (6-mer frequency, TF over GST control)"
same,binding signal,SPDEF,"1.12 fold enrichment (6-mer frequency, TF over GST control)"
same,binding signal,ETV7,"1.02 fold enrichment (6-mer frequency, TF over GST control)"
same,binding signal,ETV6,"1.01 fold enrichment (6-mer frequency, TF over GST control)"
